In PubChem BioAssay (NCI) one finds growth data, which are given here for 39 compounds.

Each structure is given as a SMILES string. This is part of a sample that, as a whole, favours compounds with a hit. Of some 83,000 tested, about 20% had one in any assay.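 The test compound was applied at a single concentration to cells in 96-well plates for 48 hours, and percent growth was recorded.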 Values without a mark were called inactive. Calls of active or inactive are those of the source.

One experiment deals with SNB-19 CNS. Put plainly: NCI-60 one-dose screen, 48 h (100 = growth as untreated, 0 = no growth, -100 = all killed). The following applies: 1 µM. On the procedure: Growth inhibition of the SNB-19 human tumor cell line is measured as a screen for anti-cancer activity. Cells are grown in 96 well plates and exposed to the test compound for 48 hours. Compounds are tested at a single concentration, which is 10^-5 M for most compounds. The reported endpoint is percent growth (GI% or GIPRCNT), where numbers from 0 - 100% represent growth inhibition, and numbers from -100% - 0 represent cell death. For example, a value of 40 represents 60% growth inhibition. A value of 0 means no net growth occurred over the course of the experiment. A value of -40 indicates 40% of cells at the beginning of the experiment died by the end of the experiment. A value of -100 means all cells are dead at the end of the experiment.
NCI-60 Human Tumor Cell Lines Screen was performed using the standard one-dose NCI protocol, which is described in more detail at https://dtp.cancer.gov/discovery_development/nci-60/default.htm.
Compounds with GIPRCNT values below 10 were considered active. Activity score was based on GIPRCNT using the following formula: […]
Score is 0 for GIPRCNT values of 100 or above, 50 for GIPRCNT values of 0, and 100 for GIPRCNT values of -100.
Turning to `CC/C(=C(\c1ccc(O)cc1)c1ccc(OCCN(C)C(=O)CCOCCNC(=O)c2ccc3c(c2)CN([C@@H]2CCC(=O)NC2=O)C3=O)cc1)c1ccccc1`, the growth is 92.7%.

Still in this experiment, the particulars now being: 10 µM.
In the case of `CC/C(=C(\c1ccc(O)cc1)c1ccc(OCCN(C)C(=O)CCOCCNC(=O)c2ccc3c(c2)CN([C@@H]2CCC(=O)NC2=O)C3=O)cc1)c1ccccc1`, the growth is 90.1%.

Still in this experiment, the particulars now being: 10 µM unless noted.
Regarding `COc1ccc2[nH]c(O)c(N=Nc3nc(-c4ccc(C#N)cc4)cs3)c2c1`, the growth was 77.2%.
Regarding `CN1CCc2c(sc3ncnc(N/N=C/c4cccc(Cl)c4Cl)c23)C1`, the growth was 4.21% (active).
Turning to `Cn1cc(-c2cc(N)n3nc(-c4c[nH]c5ccccc45)cc3n2)c2cc(Cl)ccc21`, the growth was -91.1% (active).
Same read-out and setting: with `COc1ccc(-c2cc(C(=O)N=Nc3c(O)[nH]c4ccc(Cl)cc34)c3ccccc3n2)cc1OC` the figure was 97.1%; with `CCCCC[C@@H]1C/C=C(\C)[C@@H](O)C(C)(C)C(=O)[C@@H](C)/C=C(\C)[C@@H]2C[C@H](O)C[C@](O)(CC(=O)O1)O2`, 37.2%; with `O=C(N/N=C/c1ccoc1)c1[nH]c2ccc(Br)cc2c1-c1ccccc1`, -97.5% (active).
For `COc1cc(/C=N/NC(=O)c2ccc(OCc3nc4ccc(Cl)cc4[nH]3)cc2)cc(OC)c1OC`, the growth is 55.5%.
On the same count and under the same terms, the same measure for `CN1CCN(C(=O)CCN(C(=O)Oc2cc3c(c4ccccc24)[C@H](CCl)CN3C(=O)c2cc3cc(OCCCN4CCC4)ccc3[nH]2)[C@H]2CCSSC2)CC1`: -50.7% (active).
For the compound `COc1cccc(C(N)=Nc2ccc(OCCCCCCCCn3cncn3)cc2)c1`, the growth was 24.6%.
On to `CCOc1ccc(-c2cc(-c3cc(C(C)C)c(O)cc3C)nn2-c2ccc(S(N)(=O)=O)cc2)cc1`, for which the growth is 49%.
Same read-out and setting: the same measure for `O=CNc1cccc(-n2cnc3cc(-c4ccc(O)cc4)ccc32)c1`: 43.3%; for `S=C(Nc1ccccc1)Nc1ccc(OCc2nc3ccc(Cl)cc3[nH]2)cc1`: 89.1%.
Regarding `CCCN(CCC)S(=O)(=O)c1ccc(C(=O)O)cc1.CCCN(CCC)S(=O)(=O)c1ccc(C(=O)O)cc1.[Cl][Pt+2][Cl].[NH2-].[NH2-]`, the growth was 26.7%.
On to `CS(=O)(=O)Nc1cccc(-n2cnc3cc(-c4ccc(O)cc4)ccc32)c1`, for which the growth is 25.4%.
Still for that read-out and setting: the same measure for `O=C(Cn1c(/C=C/c2ccc([N+](=O)[O-])cc2)nc2ccccc2c1=O)Nc1ccccc1`: 37.2%; for `COc1ccc(-c2nc3ccccc3n2CC(=O)N=Nc2c(O)[nH]c3ccc(OC)cc23)cc1`: 95.1%.
Same read-out and setting: with `Cn1ncc2c(N)nc(Oc3ccccc3-c3ccccc3)nc21` the figure was 33.8%.
On the same count and under the same terms, the same measure for `Cc1ccc(C(=O)C[n+]2cccc3c4ccccc4ccc32)cc1`: 25.9%; for `Cc1oc(-c2ccccc2)nc1CN[C@@H]1C[C@@H]2C[C@H]([C@H]1C)C2(C)C`: 37.6%; for `COC(=O)c1cccc(Oc2ccc(NC(=O)Nc3cc(C(F)(F)F)ccc3F)cc2)c1`: 10.7%.
As for `N#C/C(=C/c1ccc([N+](=O)[O-])cc1)c1nnc(NC(=O)c2ccc(-n3c(=O)[nH]c4ccccc4c3=O)cc2)s1`, the growth is 87.1%.
On the same count and under the same terms, with `Clc1ccc(-c2nc3ccc(-c4nnc(SCc5ccccc5)o4)cc3[nH]2)cc1` the figure was 27%.
The same measure, in the same setting: with `CN(C)CCCc1ccc(Nc2cnn(C)c(=O)c2Cl)cc1` the figure was 103%; with `N/C(=N\c1nc2ccccc2s1)NC(=O)Nc1ccccc1[N+](=O)[O-]`, 21.1%.
Same read-out and setting: the same measure for `COc1cc(C2CC(c3cc(OC)c(OC)c(OC)c3)=Nc3c(N)nc(N)nc3N2)ccc1Oc1nc(Nc2ccc(F)cc2)nc(N(C)C)n1` (stereo not given): 70.7%; for `O=C(Nc1ccc(Cl)c(C(F)(F)F)c1)N1CCN(c2cc(-c3cn(-c4ccccc4)nc3-c3cccc(O)c3)ccn2)CC1`: 17%; for `CC1=NN(C2=NC(=O)C(CC(=O)Nc3ccccc3C(F)(F)F)S2)C(c2ccc(N(C)C)cc2)C1` (stereo not given): 54.5%.
In the case of `COC(=O)c1c(C(=O)OC)c2ccc3c4ccccc4ccc3n2c1C(=O)C(C)Br` (stereo not given), the growth is 52.1%.
On the same count and under the same terms, with `O=C(NN1C(=O)/C(=C/C=C/c2ccc([N+](=O)[O-])o2)SC1=S)c1ccc([N+](=O)[O-])cc1` the figure was -100% (active); with `c1n[nH]cc1-c1nc2ccc3[nH]ncc3c2c2c1CC1(CCOCC1)CC2`, 37.4%.
Same read-out and setting: the same measure for `CN1C(=O)/C(=C/c2ccco2)S/C1=N/c1nccs1`: 99.4%; for `Nc1ccc(-c2ccc3ncnc(N4CCc5cc(F)c(Cl)cc54)c3c2)cn1`: 39.3%.
Still for that read-out and setting: with `COc1cccc(NC(=O)c2ccc(NC(=O)CCl)s2)c1` the figure was 73.8%; with `COc1nc(N)ncc1-c1ccc2ncnc(N3CCc4cc(F)c(Cl)cc43)c2c1`, 1.32% (active).
Regarding `CCN(C(=O)CN1C(=O)/C(=C/c2ccco2)SC1=S)C1CCS(=O)(=O)C1` (stereo not given), the growth is 91.8%.
The same measure, in the same setting: the same measure for `CS(=O)(=O)c1ccc(-n2nc(C(=O)NCc3ccccc3)cc2-c2ccc(Cl)cc2)cc1`: 78.9%; for `ClC(Cn1ncc2c(Nc3cccc(Br)c3)nc(SCCN3CCOCC3)nc21)c1ccc(Br)cc1` (stereo not given): 22.5%; for `O=C1NC(=NC23CC4CC(CC(C4)C2)C3)N/C1=C\c1ccc2ncccc2c1`: 5.85% (active).
